In ChEMBL document CHEMBL1961873, “Compounds: GSK PKIS; Assays: Nanosyn kinase panel” (2012):

Assays:
[1] = target: Fibroblast growth factor receptor 4 (Homo sapiens) (UniProt P22455); conditions: at 1 µM;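 also: reported figure is the averaged percent inhibition of FGFR4, from the GSK PKIS kinase screening panel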
[2] = target: Tyrosine-protein kinase Fgr (Homo sapiens) (UniProt P09769); conditions: at 0.1 µM
[3] = target: Tyrosine-protein kinase Fgr (Homo sapiens) (UniProt P09769); conditions: at 1 µM
[4] = target: Vascular endothelial growth factor receptor 1 (Homo sapiens) (UniProt P17948); conditions: at 0.1 µM
Sequence of Vascular endothelial growth factor receptor 1 (Homo sapiens) (P17948 whole entry): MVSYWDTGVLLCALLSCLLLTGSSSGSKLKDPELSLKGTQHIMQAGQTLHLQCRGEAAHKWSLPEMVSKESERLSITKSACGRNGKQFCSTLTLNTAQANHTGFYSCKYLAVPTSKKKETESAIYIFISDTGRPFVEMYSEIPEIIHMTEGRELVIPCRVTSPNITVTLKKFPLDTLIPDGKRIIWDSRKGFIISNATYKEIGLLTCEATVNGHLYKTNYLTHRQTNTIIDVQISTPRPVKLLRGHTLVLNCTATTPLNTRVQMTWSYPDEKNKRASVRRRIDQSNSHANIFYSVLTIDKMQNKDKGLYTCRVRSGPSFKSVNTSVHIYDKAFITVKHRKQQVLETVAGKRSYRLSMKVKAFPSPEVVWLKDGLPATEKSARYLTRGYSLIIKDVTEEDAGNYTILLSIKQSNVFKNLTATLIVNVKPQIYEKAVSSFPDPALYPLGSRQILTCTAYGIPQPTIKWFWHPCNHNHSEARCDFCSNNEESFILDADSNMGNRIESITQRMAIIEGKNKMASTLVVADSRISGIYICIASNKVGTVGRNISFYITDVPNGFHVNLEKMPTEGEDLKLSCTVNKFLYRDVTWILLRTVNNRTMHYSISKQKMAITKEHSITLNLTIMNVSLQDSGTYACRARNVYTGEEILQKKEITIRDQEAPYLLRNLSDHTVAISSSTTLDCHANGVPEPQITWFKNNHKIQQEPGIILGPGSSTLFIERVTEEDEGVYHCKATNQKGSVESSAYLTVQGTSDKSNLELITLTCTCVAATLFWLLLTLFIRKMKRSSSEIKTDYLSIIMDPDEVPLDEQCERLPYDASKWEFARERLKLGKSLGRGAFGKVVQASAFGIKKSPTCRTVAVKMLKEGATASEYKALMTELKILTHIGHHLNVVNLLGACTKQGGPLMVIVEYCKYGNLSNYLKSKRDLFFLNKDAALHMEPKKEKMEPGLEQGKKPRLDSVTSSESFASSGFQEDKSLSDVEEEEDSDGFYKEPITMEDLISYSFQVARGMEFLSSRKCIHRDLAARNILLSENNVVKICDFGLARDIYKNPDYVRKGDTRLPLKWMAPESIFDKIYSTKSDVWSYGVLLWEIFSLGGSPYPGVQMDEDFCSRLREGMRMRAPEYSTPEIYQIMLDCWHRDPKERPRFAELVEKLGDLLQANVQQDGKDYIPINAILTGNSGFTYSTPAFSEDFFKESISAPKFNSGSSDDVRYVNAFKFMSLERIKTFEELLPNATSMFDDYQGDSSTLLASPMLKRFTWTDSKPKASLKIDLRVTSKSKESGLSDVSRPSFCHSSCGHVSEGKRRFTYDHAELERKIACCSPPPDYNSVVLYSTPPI

[5] = target: Vascular endothelial growth factor receptor 1 (Homo sapiens) (UniProt P17948); conditions: at 1 µM
[6] = target: Receptor-type tyrosine-protein kinase FLT3 (Homo sapiens) (UniProt P36888); conditions: at 0.1 µM
[7] = target: Receptor-type tyrosine-protein kinase FLT3 (Homo sapiens) (UniProt P36888); conditions: at 1 µM
[8] = test system: T1, Receptor-type tyrosine-protein kinase FLT3 (Homo sapiens), P36888 [D835Y]; conditions: at 0.1 µM
T1 sequence (whole entry): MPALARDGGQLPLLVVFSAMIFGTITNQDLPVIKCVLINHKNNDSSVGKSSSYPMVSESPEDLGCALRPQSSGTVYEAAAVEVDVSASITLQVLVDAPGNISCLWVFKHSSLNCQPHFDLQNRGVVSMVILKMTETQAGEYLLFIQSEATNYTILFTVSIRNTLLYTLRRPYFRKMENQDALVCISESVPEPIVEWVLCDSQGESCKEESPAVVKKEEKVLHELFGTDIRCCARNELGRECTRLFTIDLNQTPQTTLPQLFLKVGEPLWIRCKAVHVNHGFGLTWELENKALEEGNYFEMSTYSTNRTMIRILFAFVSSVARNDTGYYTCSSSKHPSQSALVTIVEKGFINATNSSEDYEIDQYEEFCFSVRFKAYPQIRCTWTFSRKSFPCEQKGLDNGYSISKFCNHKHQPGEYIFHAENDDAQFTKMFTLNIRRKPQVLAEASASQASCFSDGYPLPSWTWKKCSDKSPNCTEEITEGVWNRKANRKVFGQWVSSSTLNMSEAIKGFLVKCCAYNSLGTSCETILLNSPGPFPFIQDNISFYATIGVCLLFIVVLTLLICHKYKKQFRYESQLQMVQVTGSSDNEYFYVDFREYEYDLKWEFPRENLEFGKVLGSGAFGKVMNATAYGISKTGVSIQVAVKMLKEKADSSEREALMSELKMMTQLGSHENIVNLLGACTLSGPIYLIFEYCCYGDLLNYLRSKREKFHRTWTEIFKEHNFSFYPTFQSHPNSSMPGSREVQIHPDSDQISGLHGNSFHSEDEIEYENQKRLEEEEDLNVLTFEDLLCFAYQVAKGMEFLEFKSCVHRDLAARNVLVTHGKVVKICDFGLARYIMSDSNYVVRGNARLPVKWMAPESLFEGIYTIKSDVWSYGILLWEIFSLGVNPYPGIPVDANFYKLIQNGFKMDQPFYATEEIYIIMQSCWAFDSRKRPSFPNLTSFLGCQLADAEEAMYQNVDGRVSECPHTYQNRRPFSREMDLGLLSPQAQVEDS

[9] = target: Non-receptor tyrosine-protein kinase TYK2 (Homo sapiens) (UniProt P29597); conditions: at 1 µM;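 also: values are mean percent inhibition of TYK2 kinase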
Sequence of Non-receptor tyrosine-protein kinase TYK2 (Homo sapiens) (P29597 whole entry): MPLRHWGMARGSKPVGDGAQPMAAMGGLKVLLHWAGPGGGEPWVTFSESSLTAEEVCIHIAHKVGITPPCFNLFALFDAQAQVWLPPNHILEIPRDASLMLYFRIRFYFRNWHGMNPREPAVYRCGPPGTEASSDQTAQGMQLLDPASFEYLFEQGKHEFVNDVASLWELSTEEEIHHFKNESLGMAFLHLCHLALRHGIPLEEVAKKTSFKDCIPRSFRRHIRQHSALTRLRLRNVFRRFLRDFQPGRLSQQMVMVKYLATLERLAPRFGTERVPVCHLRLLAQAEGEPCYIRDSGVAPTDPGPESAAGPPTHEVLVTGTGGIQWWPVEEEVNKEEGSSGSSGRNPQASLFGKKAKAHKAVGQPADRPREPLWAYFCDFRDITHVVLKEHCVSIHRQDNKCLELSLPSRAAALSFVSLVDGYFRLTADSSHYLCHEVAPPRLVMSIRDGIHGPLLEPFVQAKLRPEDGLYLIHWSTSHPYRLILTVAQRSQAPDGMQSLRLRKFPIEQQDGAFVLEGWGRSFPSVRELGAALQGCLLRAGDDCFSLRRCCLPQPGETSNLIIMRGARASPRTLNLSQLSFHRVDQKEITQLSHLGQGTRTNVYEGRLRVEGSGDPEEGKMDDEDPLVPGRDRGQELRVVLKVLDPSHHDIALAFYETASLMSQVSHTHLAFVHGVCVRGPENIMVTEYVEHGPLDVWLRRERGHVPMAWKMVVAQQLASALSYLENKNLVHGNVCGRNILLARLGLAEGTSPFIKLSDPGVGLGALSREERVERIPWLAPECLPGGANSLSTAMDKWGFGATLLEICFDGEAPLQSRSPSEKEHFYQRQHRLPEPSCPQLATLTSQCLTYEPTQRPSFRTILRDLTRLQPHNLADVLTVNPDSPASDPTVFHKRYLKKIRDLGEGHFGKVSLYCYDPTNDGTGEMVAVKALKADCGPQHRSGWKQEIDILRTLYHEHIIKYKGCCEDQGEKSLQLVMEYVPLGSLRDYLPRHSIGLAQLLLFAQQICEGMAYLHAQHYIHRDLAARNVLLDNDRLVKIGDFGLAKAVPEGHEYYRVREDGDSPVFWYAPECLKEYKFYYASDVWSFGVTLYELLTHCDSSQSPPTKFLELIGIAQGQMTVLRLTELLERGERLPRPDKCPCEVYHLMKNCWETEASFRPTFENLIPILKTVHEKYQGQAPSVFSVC

[10] = target: T2, Tyrosine-protein kinase receptor TYRO3 (Homo sapiens) (UniProt Q06418); conditions: at 0.1 µM;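 also: reported percentages are averaged inhibition values of TYRO3 kinase activity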
T2 sequence (whole entry): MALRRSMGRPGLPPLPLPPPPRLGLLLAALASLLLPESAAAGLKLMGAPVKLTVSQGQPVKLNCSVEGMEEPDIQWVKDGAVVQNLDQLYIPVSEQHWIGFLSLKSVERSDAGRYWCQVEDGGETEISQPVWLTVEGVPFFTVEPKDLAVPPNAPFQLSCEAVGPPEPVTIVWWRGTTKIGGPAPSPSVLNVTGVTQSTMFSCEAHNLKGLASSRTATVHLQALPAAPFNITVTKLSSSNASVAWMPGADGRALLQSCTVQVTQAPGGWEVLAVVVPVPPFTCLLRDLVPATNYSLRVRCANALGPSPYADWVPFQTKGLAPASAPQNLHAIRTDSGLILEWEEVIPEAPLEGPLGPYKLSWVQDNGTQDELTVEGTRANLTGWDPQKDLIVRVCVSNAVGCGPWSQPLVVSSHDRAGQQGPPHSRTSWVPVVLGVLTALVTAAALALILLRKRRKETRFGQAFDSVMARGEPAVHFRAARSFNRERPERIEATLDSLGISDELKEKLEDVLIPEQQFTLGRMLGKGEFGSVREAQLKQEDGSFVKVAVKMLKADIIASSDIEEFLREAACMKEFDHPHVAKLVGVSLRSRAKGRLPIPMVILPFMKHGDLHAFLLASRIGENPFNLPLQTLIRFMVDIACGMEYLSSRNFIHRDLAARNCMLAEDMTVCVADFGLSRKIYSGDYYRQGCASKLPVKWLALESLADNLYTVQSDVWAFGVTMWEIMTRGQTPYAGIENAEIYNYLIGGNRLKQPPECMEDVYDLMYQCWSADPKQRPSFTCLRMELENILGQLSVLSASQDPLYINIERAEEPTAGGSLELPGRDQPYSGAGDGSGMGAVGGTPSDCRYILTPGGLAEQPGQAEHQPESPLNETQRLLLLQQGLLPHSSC

Sequence of Tyrosine-protein kinase Fgr (Homo sapiens) (P09769 2-529 limits assumed): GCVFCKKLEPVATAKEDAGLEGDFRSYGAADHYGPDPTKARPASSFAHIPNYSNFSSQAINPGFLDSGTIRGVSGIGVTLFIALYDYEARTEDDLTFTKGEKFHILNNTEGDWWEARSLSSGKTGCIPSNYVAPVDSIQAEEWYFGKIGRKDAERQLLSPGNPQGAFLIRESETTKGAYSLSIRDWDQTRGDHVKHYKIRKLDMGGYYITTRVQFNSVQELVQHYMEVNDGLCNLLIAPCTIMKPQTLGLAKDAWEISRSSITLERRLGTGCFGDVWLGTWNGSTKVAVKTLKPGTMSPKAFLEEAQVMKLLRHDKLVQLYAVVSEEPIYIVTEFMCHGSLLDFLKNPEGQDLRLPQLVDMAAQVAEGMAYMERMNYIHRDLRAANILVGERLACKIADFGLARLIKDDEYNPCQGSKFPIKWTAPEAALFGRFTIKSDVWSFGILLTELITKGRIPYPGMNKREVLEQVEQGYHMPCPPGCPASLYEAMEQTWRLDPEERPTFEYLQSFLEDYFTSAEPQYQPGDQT
Sequence of Fibroblast growth factor receptor 4 (Homo sapiens) (P22455 22-802 limits assumed): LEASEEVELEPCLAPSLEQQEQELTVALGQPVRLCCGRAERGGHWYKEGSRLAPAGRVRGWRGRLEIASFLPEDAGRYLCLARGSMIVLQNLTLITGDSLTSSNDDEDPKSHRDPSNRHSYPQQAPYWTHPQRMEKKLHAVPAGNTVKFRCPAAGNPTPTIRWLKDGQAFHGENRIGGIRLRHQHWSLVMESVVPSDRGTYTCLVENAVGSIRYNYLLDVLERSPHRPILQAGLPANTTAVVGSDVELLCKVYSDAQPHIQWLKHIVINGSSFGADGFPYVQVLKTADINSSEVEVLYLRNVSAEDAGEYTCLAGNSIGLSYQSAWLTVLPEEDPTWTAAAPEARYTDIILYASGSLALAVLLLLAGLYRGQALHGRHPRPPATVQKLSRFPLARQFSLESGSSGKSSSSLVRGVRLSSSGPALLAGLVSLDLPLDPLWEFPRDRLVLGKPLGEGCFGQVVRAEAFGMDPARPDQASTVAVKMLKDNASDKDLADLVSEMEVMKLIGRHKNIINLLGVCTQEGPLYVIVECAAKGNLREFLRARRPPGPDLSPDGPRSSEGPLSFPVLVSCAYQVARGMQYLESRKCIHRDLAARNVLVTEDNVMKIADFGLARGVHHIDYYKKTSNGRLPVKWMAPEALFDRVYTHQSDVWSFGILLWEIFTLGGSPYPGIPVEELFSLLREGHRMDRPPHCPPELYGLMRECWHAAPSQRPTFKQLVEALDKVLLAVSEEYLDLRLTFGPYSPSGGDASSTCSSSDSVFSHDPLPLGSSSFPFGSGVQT

Row | SMILES | inhibition [1] | inhibition [2] | inhibition [3] | inhibition [4] | inhibition [5] | inhibition [6] | inhibition [7] | inhibition [8] | inhibition [9] | inhibition [10]
1 | O=C1Nc2ccc(-c3cccnc3)cc2C1=Cc1cc(Br)c(O)c(Br)c1 | 3.07% | 1.1% | 7.55% | 2.53% | 2.06% | 1.83% | 7.91% | 11.8% | 6.13% | 3.07%
2 | CS(=O)(=O)CCNCc1nc(-c2ccc3ncnc(Nc4ccc(OCc5cccc(C(F)(F)F)c5)cc4)c3c2)cs1 | 0.59% | 2.47% | 4.41% | -0.29% | -0.5% | 7.87% | 32.1% | 2.62% | -0.77% | 0.47%
3 | Cc1cc(-c2ccccn2)cc(C)c1/C=C/c1cncc(-c2nn[nH]n2)c1 | -0.54% | 2.37% | 18.2% | -0.29% | 1.74% | 5.83% | 3.4% | -7.99% | -2.42% | 0.01%
4 | Nc1nccc(C#Cc2cncnc2Nc2ccc(OCc3cccc(F)c3)c(Cl)c2)n1 | -2.31% | 0.12% | 4.81% | 2.06% | 3.36% | 0.89% | 3.87% | 3.95% | -1.09% | 3.02%
5 | COC(=O)c1cncc(/C=C/c2c(C)cc(O)cc2C)c1 | 0.95% | 5.81% | 20.9% | 0.94% | 0.15% | 2.01% | 3.02% | -1.65% | -3.53% | 3.21%
6 | COc1cc2ncnc(Nc3ccc(C)c(O)c3)c2cc1OC | 4.07% | 15.3% | 46.2% | 74.6% | 93.2% | 0.71% | 3.03% | -2.6% | -3.35% | 6.68%
7 | COc1ccc2ncnc(Nc3ccc(OCc4ccccc4)cc3)c2c1 | 2.59% | 3.7% | 15.4% | 0.14% | 1.06% | 0.29% | 2.85% | 1.85% | -1% | 1.22%
8 | O=C1Nc2ccccc2/C1=C/Nc1ccc2[nH]c(=O)[nH]c2c1 | 11.4% | 11.3% | 26.5% | 11% | 30.1% | 26.6% | 74% | 17.5% | 18.7% | 5.57%
9 | COc1cccc(-n2ncc3c(N/N=C/c4ccc(C)cc4)ncnc32)c1 | 1.93% | 3.81% | 18.9% | -0.93% | 0.15% | 0.84% | 5.84% | 2.71% | -1.47% | 1.83%
10 | C[C@@H](Oc1cc(-n2cnc3ccc(OCC4CCN(C)CC4)cc32)sc1C(N)=O)c1ccccc1C(F)(F)F | -0.61% | 2.16% | 13.4% | -0.83% | -0.16% | 1.99% | 11% | 3.19% | 3.05% | -0.92%
11 | COc1cc2ncnc(Nc3ccc4c(cnn4Cc4ccccc4)c3)c2cc1OC | -0.35% | 18.4% | 44.2% | 0.61% | 3.06% | 4.33% | 5.83% | -2.99% | -3.38% | 1.85%
12 | COC(=O)c1ccc2c(c1)C(=Cc1cc(Br)c(O)c(Br)c1)C(=O)N2 | 3.36% | 0.15% | 9.32% | 2.43% | 2.64% | 5.48% | 7.6% | -0.04% | 51.5% | 2.46%
13 | Cc1ccc2c(-c3ccnc(Nc4cccc(C(F)(F)F)c4)n3)c(-c3ccccc3)nn2n1 | 0.17% | 36.8% | 71% | 2.37% | 21.2% | 1.89% | 10.2% | 3.67% | -1.51% | 2.7%
14 | COC(=O)Nc1nc2cc(Oc3ccc(NC(=O)Nc4cccc(Br)c4)cc3)ccc2[nH]1 | 2.05% | 4.68% | 2.98% | 33% | 53.7% | 32.8% | 56.7% | -2.2% | 0.6% | 6.92%
15 | FC(F)(F)c1ccc(-c2nn3ncccc3c2-c2ccnc(Nc3ccc4c(c3)OCCO4)n2)cc1 | 11.7% | 25.6% | 61.1% | 1.91% | 4.89% | 1.7% | 0.28% | 4.42% | 5.73% | 1.27%
16 | CCS(=O)(=O)c1ccc(OC)c(Nc2ncc(-c3cccc(OC)c3)o2)c1 | 7.65% | 19.9% | 65.2% | 9.91% | 55.9% | 16.3% | 68% | 29.4% | -4.34% | 7.64%
